A selection: hits, their analogues and other compounds. The true share with any hit is near 0.63%.
gsp ag – gsp mutant agonism; gsp mutant cells, cAMP HTRF, 30 min; Potency, µM (series often up to 76.9 µM), for the others: at the highest dose activation (cAMP increase), hits mostly activators; 0.13% of 340,000 active; AID 624287; active means well fitted activation curve with a large enough effect; inconclusive means small, poorly fitted or top-dose-only effect, or another doubt; inactive means no such curve, though single readings can be large or run the other way; cell line not stated here;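 further: phosphodiesterase inhibitor Ro 20-1724 added with compounds to block cAMP breakdown; potency means the concentration at half of the fitted maximal effect; nearly all actives have a fitted effect of over 60% in size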
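Cells in DMEM/10% FBS with G418 were pretreated with compounds in DMSO plus […] (300 uM stock) for 30 min at 37C. cAMP was measured by HTRF (cAMP-d2 plus anti-cAMP antibody-K) after 30 min at room temperature.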
TSHR antag – human thyrotropin receptor antagonism; activity change, negative = inhibition, % at 11.5 µM; AID 504810; 0.2% of 330,000 active; TSHR-expressing cells, TSH-stimulated cAMP HTRF, 2 h; active compounds read low;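 active means activity change below a set negative limit, meaning inhibition stronger than a set level, cut at about -70% in these data; inconclusive means activity change between two set negative limits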; further: on the % scale 0 is the no-effect control and ±100 the full control effect
Target sequence (P16473 whole entry, looked up): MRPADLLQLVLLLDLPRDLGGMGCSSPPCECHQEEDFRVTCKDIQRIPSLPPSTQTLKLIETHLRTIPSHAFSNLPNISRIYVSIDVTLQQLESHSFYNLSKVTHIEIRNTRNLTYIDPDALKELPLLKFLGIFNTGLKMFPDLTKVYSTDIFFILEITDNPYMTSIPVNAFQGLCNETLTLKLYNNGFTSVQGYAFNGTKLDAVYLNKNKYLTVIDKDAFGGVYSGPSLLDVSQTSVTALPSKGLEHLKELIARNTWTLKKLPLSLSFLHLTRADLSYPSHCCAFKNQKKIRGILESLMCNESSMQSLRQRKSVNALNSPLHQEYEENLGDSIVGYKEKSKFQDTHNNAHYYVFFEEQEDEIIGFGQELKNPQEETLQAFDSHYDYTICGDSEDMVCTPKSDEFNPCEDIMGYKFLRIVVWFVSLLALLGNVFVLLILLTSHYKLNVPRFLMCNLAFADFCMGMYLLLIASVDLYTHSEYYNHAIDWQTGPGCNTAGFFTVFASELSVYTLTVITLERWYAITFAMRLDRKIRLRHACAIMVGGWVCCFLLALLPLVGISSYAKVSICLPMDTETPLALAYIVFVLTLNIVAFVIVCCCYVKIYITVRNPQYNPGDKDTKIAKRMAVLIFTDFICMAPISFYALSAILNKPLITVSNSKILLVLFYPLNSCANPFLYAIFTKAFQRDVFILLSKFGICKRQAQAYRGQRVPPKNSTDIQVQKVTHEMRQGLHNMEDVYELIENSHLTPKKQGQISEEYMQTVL
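Inhibition of cAMP made by TSHR-expressing cells under TSH stimulation (4nM final, EC80; 2 h, 37 deg C) is quantified with a one-step lysis HTRF kit, anti-cAMP cryptate versus cAMP-d2.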
gsp antagonist – antagonists of gsp mutant (McCune-Albright syndrome); gsp-mutant cells, cAMP HTRF, 30 min; 0.4% of 340,000 active; Potency, µM (series often up to 76.9 µM), for inactives: top-dose activity change, negative = inhibition, usual class: inhibitors; calls by dose curve; cell line not stated here;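 further: intracellular cAMP measured with PDE inhibitor Ro 20-1724 present during compound exposure; potency means the concentration at half of the fitted maximal effect; on the % scale 0 is the no-effect control and ±100 the full control effect; nearly all actives have a fitted effect of over 65% in size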
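G418-selected cells were plated in DMEM/10% FBS for 16-24 h at 37C, then treated with compounds plus the PDE inhibitor […] (300 uM solution added) for 30 min at 37C. Intracellular cAMP was measured by HTRF after 30 min lysis at room temperature.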
ASM inhibitor – human S-ASM enzyme inhibition | Potency, µM (top dose mostly 57.5 µM), for inactives: at the top dose activity change, negative = inhibition, actives largely listed as inhibitors | 0.006% of 340,000 active | placental ASM, HMU-PC fluorogenic substrate, 60 min | P17405; active means well fitted inhibition curve with a large enough effect; inconclusive means small, poorly fitted or top-dose-only effect; inactive means no such curve, though single readings can be large or run the other way; further: potency means the concentration at half of the fitted maximal effect
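HMU-PC0 cleavage (9 uM final) by human placental ASM, 60 min at 37 °C following 10 min compound exposure at RT; stopped at pH 10, fluorescence Ex 386/Em 447 nm.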
* marks the source's active call; other numbers are inactive results; i = inactive; ? = inconclusive; nt = no result given; [ ] = dose if it differs, or a comment.

SMILES	gsp ag	TSHR antag	gsp antagonist	ASM inhibitor
Cc1ccccc1NC(=O)N1CCNC(=O)C1CC(=O)Nc1cc(Cl)ccc1Cl (stereo unspecified)	-7%[15.4 µM]	-2	3%	4%
COc1cccc(CNC(=O)CCC2CCCN(C(=O)C3=CC(=O)CC(C)(C)O3)C2)c1 (stereo unspecified)	-13%[15.4 µM]	-8	4%	5%
O=c1c2ccsc2ncn1Cc1cccc(C(F)(F)F)c1	13µM*	4	-2%	-3%
O=C(Nc1ccc(F)c(Cl)c1)Nc1csc2ccccc12	8%[15.4 µM]	-22	35µM*	-12%
O=C(NCc1ccc(F)cc1)c1ccncc1	-24%	-121*	10%	3%
O=C(COc1ccccc1)Nc1nc(-c2ccc(S(=O)(=O)N3CCOCC3)cc2)cs1	8%	1	-3%	-3%
CSc1nc(O)c(C(c2ccc(O)cc2)c2c(O)nc(SC)[nH]c2=O)c(=O)[nH]1	-20%	1	6%	4%
C=CC(C)=C[C@@]1(C)SC(=O)C(C)=C1O	nt	-20	nt	nt
Cc1cccc(-n2c(SCC(N)=O)nc3c(c2=O)C2(CCCC2)Cc2ccccc2-3)c1	10µM*	-1	3%	-9%
CC(NC(=O)c1ccccc1)c1ccc(F)cc1 (stereo unspecified)	-29%	12	12%	2%
Cc1ccccc1NC(=O)c1cc2ccccn2n1	-4%	-84*	7%	0%
COc1ccccc1-c1n[nH]c(=S)o1	?	11	24%	7%
CCC(C)NC(=O)Cn1cc(S(=O)(=O)N2CCN(c3ccccc3F)CC2)c2ccccc2c1=O (stereo unspecified)	-28%	-2	-8%	0%
O=C(O)c1cccc(CN2C(=O)S/C(=C/c3cccc([N+](=O)[O-])c3)C2=O)c1	?	-9	20µM*	-2%
COC(=O)c1ccc(NC(=O)Nc2ccc(F)c(Cl)c2)cc1	0%	?	35µM*	-1%
Cc1ccc(-c2nc3c(c(SCC(=O)Nc4cccc(C(=O)O)c4)n2)Cc2cccc(C)c2O3)cc1	nt	-4	nt	nt
Cc1ccc2c(c1)nnn2C1CCN(S(=O)(=O)c2cccc(S(=O)(=O)N(C)C)c2)CC1	18%	-7	25µM*	-3%
Cn1cc(C(=O)c2ccc(Cl)cc2)cc1-c1nc2ccccc2n1C	?	-14	35µM*	-1%
Cc1nc2c(sc3nc(N4CCOCC4)c4c(c32)CC(C)(C)OC4)c(-c2ccccc2)c1C(=O)O	6.3µM*	-8	13%	61%
CCOC(=O)N1CCN(Cc2nc(-c3cccs3)no2)CC1	16%	17	11%	4%
CC1(C)Cc2c(c(N3CCOCC3)nc3snc(NC(=O)c4ccccc4)c23)CO1	17%	8	2%	-3%
CCOC(=O)CSc1nc2sc3c(c2c(=O)n1-c1ccc(C)cc1)CCN(C)C3	?	-7	-8%	2%
Cc1cccc(-c2cccc(NC(=O)C3CCCN(C(=O)c4csc(C)n4)C3)c2)c1 (stereo unspecified)	?	-5	35µM*	-9%
COc1ccc(CNC(=O)Cn2cnc3c(=O)n(C)c(=O)n(C)c32)cc1	18µM*	15	6%	4%
CCN1C(=O)CS/C1=N\S(=O)(=O)c1ccc(Cl)cc1	4%[15.4 µM]	-9	1%	-2%
SMILES	gsp ag	TSHR antag	gsp antagonist	ASM inhibitor
Cc1ccc2c(c1)nnn2C1CCN(S(=O)(=O)c2ccc3ccccc3c2)CC1	-29%	-27	-11%	-4%
CCC(C)Sc1cccc(-c2nc3ccc(C)cn3c2NCc2ccccc2)c1 (stereo unspecified)	nt	-79*	?	i
Cc1cc(-c2c(C)[nH]n(-c3ccc(Cl)cc3)c2=O)n(-c2ccc(Cl)cc2)n1	-14%	-27	32µM*	0%
O=C(NNc1ccc([N+](=O)[O-])cc1)c1ccco1	3%	2	-4%	-2%
COc1ccc(CCn2c(=N)c(C(=O)NCC3CCCO3)cc3c(=O)n4ccccc4nc32)cc1OC (stereo unspecified)	6%	2	-12%	34%
O=C(c1cc(-c2ccccc2Cl)nc2ccccc12)N1CCC1	-8%	-2	2%	9%
Cc1ccc(C)c(S(=O)(=O)C(C#N)c2nc3ccccc3nc2N2CCCC2)c1 (stereo unspecified)	3%	-2	6%	4%
Cc1ccccc1C[C@H](C(=O)O)N1C(=O)c2ccc(C(=O)O)cc2C1=O	nt	-9	nt	nt
COc1ccc(Cl)cc1-c1n[nH]c(=S)o1	14µM*	63	-1%	3%
CCCCCCCCCCCCCCCCCC(=O)NCC(COP(=O)([O-])OCC[N+](C)(C)C)OCC (stereo unspecified)	nt	-10	nt	nt
COc1ccc(OC)c(-n2nnnc2SCC(=O)Nc2ccc3c(c2)OCCO3)c1	11µM*	-8	15%	6%
Cc1ccc(-n2nc3c(=O)n(C(C)C(=O)NC4CC4)nc(C)c3c2C)cc1 (stereo unspecified)	-45%	-114*	1%	-2%
Cc1cccc(NC(=O)C2CCN(S(=O)(=O)c3ccc4c(c3)NC(=O)CO4)CC2)c1	17%	-134*	-9%	-12%
N#C/C(N=Nc1ccccc1O)=N\Nc1ccccc1O	nt	?	35µM*	-13%
COc1ccc(/C=C/C(=O)c2ccc([N+](=O)[O-])o2)cc1OC	nt	-26	-7%	-8%
Cc1sc2ncnc(NCCCN3CCCC3=O)c2c1C	-37%	10	5%	3%
O=C(OCc1nc2ccccc2[nH]1)C12CC3CC(CC(C3)C1)C2	11%	-14	35µM*	-4%
C/C(=N\N=C1/SC(CC(=O)O)C(=O)N1c1ccccc1)c1ccc(C)cc1 (stereo unspecified)	-26%	-7	25µM*	2%
CC(C)[C@H](NC(=O)OC(C)(C)C)c1nnc(SCC(=O)Nc2ccc(Br)cc2)o1	5%	-38	35µM*	-2%
Cc1ccc(C(=O)C2=C(O)C(=O)N(c3ncccn3)C2c2ccccc2F)o1 (stereo unspecified)	2.8µM*	-111*	-7%	1%
CSCC[C@H](NC(=O)COc1ccc(Cl)cc1)c1nc2ccccc2[nH]1	4%[15.4 µM]	24	7.9µM*	4%
COC(=O)c1nnn(-c2cc(Cl)cc(Cl)c2)c1C(=O)OC	-5%	3	-5%	0%
CC(=O)OCCCNc1cc(Sc2nc3ccccc3s2)c2nonc2c1[N+](=O)[O-]	13%	-4	13%	-1%
CC(OC(=O)CCN=C1NS(=O)(=O)c2ccccc21)C(=O)Nc1ccc(N(C)C)cc1 (stereo unspecified)	-27%	3	7.1µM*	-4%
O=C(OCC#CCSc1nnc(-c2cccc3ccccc23)s1)c1cccs1	nt	12	nt	nt
COc1ccc(-n2c(=S)[nH]c3cc(C(=O)Nc4ccccc4OC)ccc3c2=O)c(OC)c1	4%[15.4 µM]	?	28µM*	2%
NC(=O)C1CCN(c2nc(-c3cccc([N+](=O)[O-])c3)cs2)CC1	nt	-7	nt	nt

Screening results deposited in PubChem BioAssay by National Center for Advancing Translational Sciences (NCATS).
